# In PMC7862700, “An all-to-all approach to the identification of sequence-specific readers for epigenetic DNA modifications on cytosine”:
# Assays:
# Experiment in all cases: DAPPL (digital affinity profiling via proximity ligation, sequencing); 10 mM Tris-HCl pH 7.5, 50 mM NaCl, 1 mM DTT, 4% glycerol, room temperature, 30 min; GST-TFs on glutathione beads, 16-mer random dsDNA library, 0.1% formaldehyde crosslink after washing; high values mean tight binding
# [1] = molecular target: T1, FLI1 (Homo sapiens, UniProt Q01543 1-452); conditions: protein: recombinant; tags: N-terminal GST; dsDNA, one strand shown
# T1 sequence: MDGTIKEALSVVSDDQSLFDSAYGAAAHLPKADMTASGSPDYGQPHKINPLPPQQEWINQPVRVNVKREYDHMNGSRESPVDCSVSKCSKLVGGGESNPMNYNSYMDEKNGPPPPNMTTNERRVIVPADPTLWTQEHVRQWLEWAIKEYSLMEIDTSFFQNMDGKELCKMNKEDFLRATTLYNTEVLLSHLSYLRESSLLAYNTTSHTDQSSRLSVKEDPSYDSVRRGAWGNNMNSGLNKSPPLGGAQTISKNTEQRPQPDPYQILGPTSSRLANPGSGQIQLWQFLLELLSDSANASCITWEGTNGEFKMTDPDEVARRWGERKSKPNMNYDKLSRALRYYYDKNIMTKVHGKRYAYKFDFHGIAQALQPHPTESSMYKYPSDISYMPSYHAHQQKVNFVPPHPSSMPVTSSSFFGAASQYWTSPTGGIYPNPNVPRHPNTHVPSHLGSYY
# Summary of the method: (§1)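 Human transcription factors carrying a GST fusion were produced in yeast, bound to glutathione beads, tagged with DNA barcodes and pooled together with a tag-only sample. Each pool was held with 200 nmole of a random double-stranded 16-mer DNA library in Tris/NaCl/DTT/glycerol buffer for 30 min at room temperature, then washed, crosslinked in 0.1% formaldehyde, proximity-ligated with BsaI/T4 ligase (1 h, 37 °C), PCR-amplified and sequenced on an Illumina NextSeq500. Binding signal is the read frequency of each hexamer for a given factor divided by its frequency in the tag-only sample.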
# [2] = molecular target: T2, ELK1 (Homo sapiens, UniProt P19419 1-428); conditions: protein: recombinant; tags: N-terminal GST; dsDNA, one strand shown
# T2 sequence: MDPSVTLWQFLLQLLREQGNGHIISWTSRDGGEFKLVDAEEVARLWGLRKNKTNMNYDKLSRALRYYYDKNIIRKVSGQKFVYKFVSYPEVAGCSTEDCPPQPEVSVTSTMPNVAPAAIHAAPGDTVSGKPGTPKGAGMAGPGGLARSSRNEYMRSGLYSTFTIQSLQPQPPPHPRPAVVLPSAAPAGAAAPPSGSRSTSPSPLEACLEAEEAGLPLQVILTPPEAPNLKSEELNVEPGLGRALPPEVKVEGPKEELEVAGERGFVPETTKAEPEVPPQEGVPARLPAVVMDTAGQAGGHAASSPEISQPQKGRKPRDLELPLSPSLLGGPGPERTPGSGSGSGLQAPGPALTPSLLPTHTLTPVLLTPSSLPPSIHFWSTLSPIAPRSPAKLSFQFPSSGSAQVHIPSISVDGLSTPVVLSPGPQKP
# Summary of the method: as §1
# [3] = molecular target: T3, GABPA (Homo sapiens, UniProt Q06546 1-454); conditions: protein: recombinant; tags: N-terminal GST; dsDNA, one strand shown
# T3 sequence: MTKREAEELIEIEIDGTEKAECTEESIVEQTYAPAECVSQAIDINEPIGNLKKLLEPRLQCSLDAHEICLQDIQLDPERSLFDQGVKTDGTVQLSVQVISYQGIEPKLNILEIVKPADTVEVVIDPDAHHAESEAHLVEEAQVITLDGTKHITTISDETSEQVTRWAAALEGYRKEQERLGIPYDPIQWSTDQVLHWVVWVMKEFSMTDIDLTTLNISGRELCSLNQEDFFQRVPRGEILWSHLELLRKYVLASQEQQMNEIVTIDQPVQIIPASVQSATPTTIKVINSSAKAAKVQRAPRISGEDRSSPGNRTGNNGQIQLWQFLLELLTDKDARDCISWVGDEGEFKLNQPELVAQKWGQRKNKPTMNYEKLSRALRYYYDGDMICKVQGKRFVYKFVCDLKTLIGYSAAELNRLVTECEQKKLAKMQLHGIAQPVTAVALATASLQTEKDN
# Summary of the method: as §1
# [4] = molecular target: T4, ERG (Homo sapiens, UniProt P11308 1-479); conditions: protein: recombinant; tags: N-terminal GST; dsDNA, one strand shown
# T4 sequence: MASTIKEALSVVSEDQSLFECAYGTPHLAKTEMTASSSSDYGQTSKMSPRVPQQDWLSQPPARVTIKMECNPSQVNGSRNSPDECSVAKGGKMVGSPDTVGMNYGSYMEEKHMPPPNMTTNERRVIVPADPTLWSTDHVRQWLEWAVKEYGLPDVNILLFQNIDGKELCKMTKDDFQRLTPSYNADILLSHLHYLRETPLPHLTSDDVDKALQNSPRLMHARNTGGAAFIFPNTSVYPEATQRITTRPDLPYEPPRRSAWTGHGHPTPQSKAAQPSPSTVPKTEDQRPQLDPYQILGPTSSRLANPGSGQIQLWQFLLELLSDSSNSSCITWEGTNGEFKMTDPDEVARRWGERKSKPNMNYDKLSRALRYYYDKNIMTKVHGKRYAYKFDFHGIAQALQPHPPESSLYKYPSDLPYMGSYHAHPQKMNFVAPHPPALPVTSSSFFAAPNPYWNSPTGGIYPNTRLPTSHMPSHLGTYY
# Summary of the method: as §1
# [5] = molecular target: ELF1 (Homo sapiens, UniProt P32519 1-619); conditions: protein: recombinant; tags: N-terminal GST; dsDNA, one strand shown
# Summary of the method: as §1
# [6] = molecular target: T5, EHF (Homo sapiens, UniProt Q9NZC4 1-300); conditions: protein: recombinant; tags: N-terminal GST; dsDNA, one strand shown
# T5 sequence: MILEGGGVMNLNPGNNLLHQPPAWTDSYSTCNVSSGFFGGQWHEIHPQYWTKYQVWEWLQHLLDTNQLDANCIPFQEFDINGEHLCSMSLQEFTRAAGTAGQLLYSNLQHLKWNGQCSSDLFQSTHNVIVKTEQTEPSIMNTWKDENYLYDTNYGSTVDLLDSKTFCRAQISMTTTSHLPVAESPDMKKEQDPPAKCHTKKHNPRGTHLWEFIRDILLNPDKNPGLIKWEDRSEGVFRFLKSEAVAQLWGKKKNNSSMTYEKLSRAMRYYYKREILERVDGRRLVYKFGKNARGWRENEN
# Summary of the method: as §1
# [7] = molecular target: SPI1 (Homo sapiens, UniProt P17947 1-270); conditions: protein: recombinant; tags: N-terminal GST; dsDNA, one strand shown
# Summary of the method: as §1
# [8] = molecular target: SPIB (Homo sapiens, UniProt Q01892 1-262); conditions: protein: recombinant; tags: N-terminal GST; dsDNA, one strand shown
# Summary of the method: as §1
# [9] = molecular target: T6, ELK3 (Homo sapiens, UniProt P41970 1-407); conditions: protein: recombinant; tags: N-terminal GST; dsDNA, one strand shown
# T6 sequence: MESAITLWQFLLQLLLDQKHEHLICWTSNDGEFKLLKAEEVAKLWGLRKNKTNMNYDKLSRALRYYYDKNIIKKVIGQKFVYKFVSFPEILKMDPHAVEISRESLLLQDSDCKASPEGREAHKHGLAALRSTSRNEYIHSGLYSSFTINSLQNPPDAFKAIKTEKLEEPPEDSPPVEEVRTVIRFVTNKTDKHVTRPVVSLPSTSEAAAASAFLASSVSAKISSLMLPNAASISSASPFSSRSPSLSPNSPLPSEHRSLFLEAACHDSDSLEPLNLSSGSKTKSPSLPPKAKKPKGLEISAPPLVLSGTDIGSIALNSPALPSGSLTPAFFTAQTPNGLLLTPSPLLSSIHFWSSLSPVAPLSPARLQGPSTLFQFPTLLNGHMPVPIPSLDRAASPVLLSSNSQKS
# Summary of the method: as §1
# [10] = molecular target: T7, FEV (Homo sapiens, UniProt Q99581 1-238); conditions: protein: recombinant; tags: N-terminal GST; dsDNA, one strand shown
# T7 sequence: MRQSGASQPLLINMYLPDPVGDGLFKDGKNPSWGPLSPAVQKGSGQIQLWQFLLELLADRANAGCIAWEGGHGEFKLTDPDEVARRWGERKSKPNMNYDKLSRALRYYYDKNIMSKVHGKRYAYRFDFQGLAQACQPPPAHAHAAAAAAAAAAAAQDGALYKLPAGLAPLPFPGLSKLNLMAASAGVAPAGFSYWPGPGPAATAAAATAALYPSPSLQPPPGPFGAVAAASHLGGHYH
# Summary of the method: as §1
# [11] = molecular target: ETV5 (Homo sapiens, UniProt P41161 1-510); conditions: protein: recombinant; tags: N-terminal GST; dsDNA, one strand shown
# Summary of the method: as §1
# [12] = molecular target: HSF1 (Homo sapiens, UniProt Q00613 1-529); conditions: protein: recombinant; tags: N-terminal GST; chain copies: 3; dsDNA, one strand shown
# Summary of the method: as §1
# [13] = molecular target: T8, SPIC (Homo sapiens, UniProt Q8N5J4 1-248); conditions: protein: recombinant; tags: N-terminal GST; dsDNA, one strand shown
# T8 sequence: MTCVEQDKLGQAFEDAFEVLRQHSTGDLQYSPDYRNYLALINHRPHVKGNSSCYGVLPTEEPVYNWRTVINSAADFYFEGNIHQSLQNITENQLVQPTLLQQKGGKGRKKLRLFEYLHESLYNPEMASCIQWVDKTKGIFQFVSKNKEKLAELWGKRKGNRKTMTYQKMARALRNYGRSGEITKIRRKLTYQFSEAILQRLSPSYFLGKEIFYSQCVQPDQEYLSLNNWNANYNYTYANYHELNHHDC
# Summary of the method: as §1
# [14] = molecular target: ELF4 (Homo sapiens, UniProt Q99607 1-663); conditions: protein: recombinant; tags: N-terminal GST; dsDNA, one strand shown
# Summary of the method: as §1
# [15] = molecular target: T9, ELK4 (Homo sapiens, UniProt P28324-2 1-405); conditions: protein: recombinant; tags: N-terminal GST; dsDNA, one strand shown
# T9 sequence: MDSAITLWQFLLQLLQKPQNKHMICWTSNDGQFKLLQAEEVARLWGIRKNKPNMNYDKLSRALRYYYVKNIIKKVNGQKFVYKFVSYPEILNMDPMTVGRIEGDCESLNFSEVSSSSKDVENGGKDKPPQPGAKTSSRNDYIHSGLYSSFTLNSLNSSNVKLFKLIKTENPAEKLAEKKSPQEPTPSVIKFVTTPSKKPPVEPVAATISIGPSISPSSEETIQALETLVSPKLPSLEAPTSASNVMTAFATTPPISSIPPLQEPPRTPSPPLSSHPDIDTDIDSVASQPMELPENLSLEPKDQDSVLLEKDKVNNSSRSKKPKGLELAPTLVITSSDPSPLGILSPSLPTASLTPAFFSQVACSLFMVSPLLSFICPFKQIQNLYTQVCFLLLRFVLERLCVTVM
# Summary of the method: as §1
# [16] = molecular target: T10, ETV2 (Homo sapiens, UniProt O00321 1-342); conditions: protein: recombinant; tags: N-terminal GST; dsDNA, one strand shown
# T10 sequence: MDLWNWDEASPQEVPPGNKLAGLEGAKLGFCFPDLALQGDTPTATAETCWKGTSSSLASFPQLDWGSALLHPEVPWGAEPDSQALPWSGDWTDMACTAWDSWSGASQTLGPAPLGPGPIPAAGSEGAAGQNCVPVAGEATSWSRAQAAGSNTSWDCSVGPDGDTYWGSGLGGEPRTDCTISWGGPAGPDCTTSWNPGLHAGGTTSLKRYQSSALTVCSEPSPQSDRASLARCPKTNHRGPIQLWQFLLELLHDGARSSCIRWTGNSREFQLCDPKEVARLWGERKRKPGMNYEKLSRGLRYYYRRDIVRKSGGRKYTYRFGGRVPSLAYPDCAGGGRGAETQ
# Summary of the method: as §1
# [17] = molecular target: T11, ELF3 (Homo sapiens, UniProt P78545 1-371); conditions: protein: recombinant; tags: N-terminal GST; dsDNA, one strand shown
# T11 sequence: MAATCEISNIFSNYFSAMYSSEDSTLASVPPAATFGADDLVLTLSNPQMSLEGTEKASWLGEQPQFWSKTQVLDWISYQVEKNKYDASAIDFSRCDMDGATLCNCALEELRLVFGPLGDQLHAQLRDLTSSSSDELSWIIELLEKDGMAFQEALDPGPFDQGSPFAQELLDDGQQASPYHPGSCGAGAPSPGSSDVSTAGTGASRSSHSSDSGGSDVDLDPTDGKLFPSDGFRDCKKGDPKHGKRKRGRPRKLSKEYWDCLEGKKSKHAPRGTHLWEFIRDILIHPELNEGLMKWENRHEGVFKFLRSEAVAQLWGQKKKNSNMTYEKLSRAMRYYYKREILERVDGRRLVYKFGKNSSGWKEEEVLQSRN
# Summary of the method: as §1
# [18] = molecular target: CRX (Homo sapiens, UniProt O43186 1-299); conditions: protein: recombinant; tags: N-terminal GST; dsDNA, one strand shown
# Summary of the method: as §1
# [19] = molecular target: ETV1 (Homo sapiens, UniProt P50549 1-477); conditions: protein: recombinant; tags: N-terminal GST; dsDNA, one strand shown
# Summary of the method: as §1
# Chain of HSF1 (Q00613 whole entry): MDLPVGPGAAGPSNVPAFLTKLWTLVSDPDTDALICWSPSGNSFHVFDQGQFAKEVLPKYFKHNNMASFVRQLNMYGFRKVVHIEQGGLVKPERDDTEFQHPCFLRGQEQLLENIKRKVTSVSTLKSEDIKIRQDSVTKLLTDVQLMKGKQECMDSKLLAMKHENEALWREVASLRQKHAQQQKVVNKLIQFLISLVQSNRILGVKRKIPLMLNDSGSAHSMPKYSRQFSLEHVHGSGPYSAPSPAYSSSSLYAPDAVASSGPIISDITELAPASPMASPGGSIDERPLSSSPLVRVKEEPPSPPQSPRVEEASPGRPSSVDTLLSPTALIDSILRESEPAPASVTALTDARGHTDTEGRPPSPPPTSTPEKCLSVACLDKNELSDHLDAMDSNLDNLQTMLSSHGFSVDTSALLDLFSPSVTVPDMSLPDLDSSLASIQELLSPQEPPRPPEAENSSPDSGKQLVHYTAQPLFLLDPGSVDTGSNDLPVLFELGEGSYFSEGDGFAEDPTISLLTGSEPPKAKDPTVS
# Chain of ELF1 (P32519 whole entry): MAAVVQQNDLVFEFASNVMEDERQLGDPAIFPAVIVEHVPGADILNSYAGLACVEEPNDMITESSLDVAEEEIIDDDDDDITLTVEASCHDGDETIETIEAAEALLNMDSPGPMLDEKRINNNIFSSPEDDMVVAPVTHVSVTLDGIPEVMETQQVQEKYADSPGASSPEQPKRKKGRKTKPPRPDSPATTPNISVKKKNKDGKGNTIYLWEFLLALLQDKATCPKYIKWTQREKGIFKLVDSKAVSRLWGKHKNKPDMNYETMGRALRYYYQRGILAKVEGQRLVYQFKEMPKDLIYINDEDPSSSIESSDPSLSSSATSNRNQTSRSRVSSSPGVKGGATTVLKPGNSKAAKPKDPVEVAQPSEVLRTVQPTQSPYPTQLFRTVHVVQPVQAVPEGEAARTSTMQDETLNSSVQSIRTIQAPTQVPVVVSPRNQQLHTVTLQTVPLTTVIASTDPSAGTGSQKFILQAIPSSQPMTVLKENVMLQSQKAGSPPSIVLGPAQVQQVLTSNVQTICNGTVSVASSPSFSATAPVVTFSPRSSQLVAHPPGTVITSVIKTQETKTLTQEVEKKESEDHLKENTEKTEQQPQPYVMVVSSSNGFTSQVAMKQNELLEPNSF
# Chain of ELF4 (Q99607 whole entry): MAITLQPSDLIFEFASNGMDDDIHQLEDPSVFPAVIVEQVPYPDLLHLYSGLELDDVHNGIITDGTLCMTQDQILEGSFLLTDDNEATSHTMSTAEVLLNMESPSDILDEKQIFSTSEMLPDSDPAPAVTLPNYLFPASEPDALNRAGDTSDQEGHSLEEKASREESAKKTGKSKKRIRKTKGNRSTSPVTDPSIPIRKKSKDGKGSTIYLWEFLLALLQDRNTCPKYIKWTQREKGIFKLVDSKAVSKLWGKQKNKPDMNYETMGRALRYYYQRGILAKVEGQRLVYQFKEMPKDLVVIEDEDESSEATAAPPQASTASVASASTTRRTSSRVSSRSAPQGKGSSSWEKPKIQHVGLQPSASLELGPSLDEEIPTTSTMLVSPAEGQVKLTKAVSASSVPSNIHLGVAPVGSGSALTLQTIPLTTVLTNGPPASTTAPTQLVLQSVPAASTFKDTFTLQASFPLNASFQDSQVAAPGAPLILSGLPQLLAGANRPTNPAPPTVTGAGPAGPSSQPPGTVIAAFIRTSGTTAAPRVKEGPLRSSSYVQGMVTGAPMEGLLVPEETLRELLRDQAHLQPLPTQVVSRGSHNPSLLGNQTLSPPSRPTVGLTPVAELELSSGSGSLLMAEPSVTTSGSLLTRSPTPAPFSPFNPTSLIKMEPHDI
# Chain of SPIB (Q01892 whole entry): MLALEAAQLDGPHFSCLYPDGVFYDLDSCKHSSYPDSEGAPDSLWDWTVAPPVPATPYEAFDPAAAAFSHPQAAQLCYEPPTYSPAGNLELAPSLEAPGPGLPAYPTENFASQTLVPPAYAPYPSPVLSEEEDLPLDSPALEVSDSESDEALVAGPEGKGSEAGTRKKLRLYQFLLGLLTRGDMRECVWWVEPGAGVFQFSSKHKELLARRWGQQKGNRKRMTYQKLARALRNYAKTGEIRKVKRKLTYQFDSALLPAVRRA
# Chain of ETV5 (P41161 whole entry): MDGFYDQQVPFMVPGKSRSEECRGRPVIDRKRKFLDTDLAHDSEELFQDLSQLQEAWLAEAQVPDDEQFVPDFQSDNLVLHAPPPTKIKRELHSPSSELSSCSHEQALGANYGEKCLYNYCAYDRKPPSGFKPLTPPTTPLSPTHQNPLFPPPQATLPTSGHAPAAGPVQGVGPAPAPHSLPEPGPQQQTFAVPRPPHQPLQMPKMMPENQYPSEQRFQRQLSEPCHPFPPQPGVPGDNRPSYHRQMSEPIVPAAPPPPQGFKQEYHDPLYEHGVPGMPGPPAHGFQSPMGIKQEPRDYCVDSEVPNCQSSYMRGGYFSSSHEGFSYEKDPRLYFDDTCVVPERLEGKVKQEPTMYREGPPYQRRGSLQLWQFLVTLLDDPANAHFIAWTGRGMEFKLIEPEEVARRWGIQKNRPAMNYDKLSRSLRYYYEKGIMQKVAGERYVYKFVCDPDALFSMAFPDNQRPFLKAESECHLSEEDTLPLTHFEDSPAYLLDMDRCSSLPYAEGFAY
# Chain of CRX (O43186 whole entry): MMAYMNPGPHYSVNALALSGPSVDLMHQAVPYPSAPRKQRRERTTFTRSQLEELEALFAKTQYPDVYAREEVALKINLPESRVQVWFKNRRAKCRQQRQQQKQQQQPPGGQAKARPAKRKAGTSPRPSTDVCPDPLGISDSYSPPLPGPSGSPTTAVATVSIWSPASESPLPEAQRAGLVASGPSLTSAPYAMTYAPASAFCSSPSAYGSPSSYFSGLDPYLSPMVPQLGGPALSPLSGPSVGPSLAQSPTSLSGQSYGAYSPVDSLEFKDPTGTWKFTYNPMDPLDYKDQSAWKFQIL
# Chain of ETV1 (P50549 whole entry): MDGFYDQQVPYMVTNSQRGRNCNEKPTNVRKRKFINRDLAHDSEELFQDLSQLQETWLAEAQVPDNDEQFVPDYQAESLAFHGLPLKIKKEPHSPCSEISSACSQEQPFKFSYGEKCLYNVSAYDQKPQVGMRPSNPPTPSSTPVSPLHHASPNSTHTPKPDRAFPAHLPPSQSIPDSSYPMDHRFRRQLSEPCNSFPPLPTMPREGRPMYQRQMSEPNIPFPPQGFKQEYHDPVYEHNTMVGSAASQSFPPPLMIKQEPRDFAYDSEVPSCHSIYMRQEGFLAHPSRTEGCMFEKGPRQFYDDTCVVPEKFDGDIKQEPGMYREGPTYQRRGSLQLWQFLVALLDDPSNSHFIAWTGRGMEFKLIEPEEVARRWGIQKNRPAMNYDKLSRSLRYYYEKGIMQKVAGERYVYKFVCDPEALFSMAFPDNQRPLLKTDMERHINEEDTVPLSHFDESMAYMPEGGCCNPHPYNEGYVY
sequence,measurement,setting,value
CTCAGC,binding signal,[1],"1.15 fold enrichment (6-mer frequency, TF over GST control)"
same,binding signal,[2],"1.22 fold enrichment (6-mer frequency, TF over GST control)"
same,binding signal,[3],"1.38 fold enrichment (6-mer frequency, TF over GST control)"
same,binding signal,[4],"1.24 fold enrichment (6-mer frequency, TF over GST control)"
same,binding signal,[5],"1.3 fold enrichment (6-mer frequency, TF over GST control)"
same,binding signal,[6],"1.28 fold enrichment (6-mer frequency, TF over GST control)"
same,binding signal,[7],"1.23 fold enrichment (6-mer frequency, TF over GST control)"
same,binding signal,[8],"1.35 fold enrichment (6-mer frequency, TF over GST control)"
same,binding signal,[9],"1.12 fold enrichment (6-mer frequency, TF over GST control)"
same,binding signal,[10],"1.3 fold enrichment (6-mer frequency, TF over GST control)"
same,binding signal,[11],"1.11 fold enrichment (6-mer frequency, TF over GST control)"
same,binding signal,[12],"1.1 fold enrichment (6-mer frequency, TF over GST control)"
same,binding signal,[13],"1.16 fold enrichment (6-mer frequency, TF over GST control)"
same,binding signal,[14],"1.27 fold enrichment (6-mer frequency, TF over GST control)"
same,binding signal,[15],"1.24 fold enrichment (6-mer frequency, TF over GST control)"
same,binding signal,[16],"1.31 fold enrichment (6-mer frequency, TF over GST control)"
same,binding signal,[17],"1.2 fold enrichment (6-mer frequency, TF over GST control)"
same,binding signal,[18],"1.31 fold enrichment (6-mer frequency, TF over GST control)"
same,binding signal,[19],"1.28 fold enrichment (6-mer frequency, TF over GST control)"
